Results filed as inconclusive are left out. Calls of active or inactive are those of the source. Unless noted, calls follow the shape of the dose curve; as a rule, active = well fitted curve in the direction sought with a large enough effect in the repeat runs; inconclusive = weak or mixed curves; inactive = no such curve, though single readings can be large; an effect the other way counts as inactive or inconclusive.
Columns and labels:
[1] = molecular target: Aryl hydrocarbon receptor (Homo sapiens) (UniProt P35869); assay: qHTS assay to identify small molecule that activate the aryl hydrocarbon receptor (AhR) signaling pathway (AID 743085);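 also: HG2L7.5c1 human HepG2 liver cells with stably integrated DRE-driven firefly reporter; series mostly up to about 70 µM; nearly all actives have a fitted effect of over 15% in size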
Summary of the method: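 AhR agonist activity is inferred from enhanced light output of a DRE-controlled firefly luciferase reporter in HepG2 cells, measured with ONE-Glo following 24 h treatment at 37C.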

[2] = qHTS assay to identify small molecule that activate the aryl hydrocarbon receptor (AhR) signaling pathway - cell viability counter screen (AID 743086);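 also: HepG2 liver cells carrying the AhR DRE luciferase reporter; series mostly up to about 70 µM; nearly all actives have a fitted effect of over 45% in size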
Summary of the method: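 HepG2-AhR-luc (HG2L7.5c1) cells, 4000/well, treated 24 h at 37 C with compound; viability measured as CellTiter-Fluor fluorescence after 30 min in the same wells as the luciferase read.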

[3] = molecular target: Peroxisome proliferator-activated receptor gamma (Homo sapiens) (UniProt P37231); assay: qHTS assay to identify small molecule agonists of the peroxisome proliferator-activated receptor gamma (PPARg) signaling pathway (AID 743094; active = well fitted activation curve with a large enough effect in the signal ratio in the repeat runs, not every such curve was filed as active; the % refers to the signal ratio)
Summary of the method: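 GeneBLAzer PPARg UAS-bla HEK293H cells carrying a stably integrated beta-lactamase reporter were pre-incubated 5 h at 37C, then exposed to compounds in DMSO for 17 h at 37C; LiveBLAzer B/G FRET substrate was added for 1 h at room temperature and fluorescence read.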

[4] = molecular target: Peroxisome proliferator-activated receptor gamma (Homo sapiens) (UniProt P37231); assay: qHTS assay to identify small molecule antagonists of the peroxisome proliferator-activated receptor gamma (PPARg) signaling pathway (AID 743191; calls by dose curve; also: series mostly up to about 63 µM; nearly all actives have a fitted effect of over 30% in size)
Summary of the method: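 GeneBLAzer PPARg UAS-bla HEK293H cells, 5 h post-plating, exposed to compounds 17 h at 37C. LiveBLAzer B/G FRET substrate added for 1 h at room temperature; beta-lactamase reporter read by fluorescence intensity.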

[5] = qHTS assay to identify small molecule antagonists of the peroxisome proliferator-activated receptor gamma (PPARg) signaling pathway - cell viability counter screen (AID 743194); also: nearly all actives have a fitted effect of over 55% in size
Summary of the method: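 Cytotoxicity counter screen in PPARg-bla HEK293H cells, same wells as reporter assay. Compounds plus 50 nM rosiglitazone (final) for 17 h at 37 C, then viability read by CellTiter-Glo luminescence.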

[6] = qHTS assay for small molecule agonists of the antioxidant response element (ARE) signaling pathway (AID 743202; active = well fitted activation curve with a large enough effect in the signal ratio in the repeat runs, not every such curve was filed as active; the % refers to the signal ratio)
Summary of the method: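 Agonist mode reporter screen: HepG2 cells with ARE-controlled beta-lactamase are incubated with test compounds for 16 h at 37 C, and beta-lactamase activity is measured as fluorescence of cleaved B/G FRET substrate.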

[7] = qHTS assay for small molecule agonists of the antioxidant response element (ARE) signaling pathway - cell viability counter screen (AID 743203; calls by dose curve; also: nearly all actives have a fitted effect of over 55% in size)
Summary of the method: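 CellSensor ARE-bla HepG2 cells, 2,000 per well, rested 5 hrs at 37C/5% CO2, then exposed to compound in DMSO for 16 hrs; viability read as CellTiter-Glo luminescence after 30 min at room temperature, in the reporter wells.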

[8] = qHTS assay for small molecule activators of the heat shock response signaling pathway - cell viability counter screen (AID 743209); also: nearly all actives have a fitted effect of over 50% in size
Summary of the method: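 CellSensor HSE-bla HeLa cells, plated overnight at 37 C/5% CO2, were exposed to compounds in DMSO for 5 h at 37 C. Viability was then read in the same wells by CellTiter-Glo luminescence after 30 min at room temperature.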

[9] = qHTS assay for small molecule activators of the heat shock response signaling pathway (AID 743210; active = well fitted activation curve with a large enough effect in the signal ratio in the repeat runs, with a control signal flat, not every such curve was filed as active; the % refers to the signal ratio;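 also: HeLa cells with beta-lactamase reporter driven by heat shock elements; series mostly up to about 63 µM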)
Summary of the method: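 Quantitative high-throughput format using an engineered HeLa line in which heat shock response elements drive beta-lactamase; after 5 h with compound, cells received a B/G FRET substrate and fluorescence was read.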

[10] = molecular target: Peroxisome proliferator-activated receptor delta (Homo sapiens) (UniProt Q03181); assay: qHTS assay to identify small molecule agonists of the peroxisome proliferator-activated receptor delta (PPARd) signaling pathway (AID 743212; calls by dose curve)
Summary of the method: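 Quantitative high-throughput agonist screen in a HEK293H beta-lactamase reporter line under UAS control. Compounds in DMSO, at 37 C. Fluorescence read after 2 h with FRET substrate at room temperature.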

[11] = molecular target: Peroxisome proliferator-activated receptor delta (Homo sapiens) (UniProt Q03181); assay: qHTS assay to identify small molecule antagonists of the peroxisome proliferator-activated receptor delta (PPARd) signaling pathway (AID 743215; active = well fitted inhibition curve with a large enough effect in the signal ratio in the repeat runs, not every such curve was filed as active; the % refers to the signal ratio; also: series mostly up to about 62 µM)
Summary of the method: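 PPARd UAS-bla HEK293H cells were pre-incubated 5 h at 37 C, then given test compounds in DMSO plus agonist L165041 (300 nM final). After 17 h at 37 C, beta-lactamase FRET substrate was added; fluorescence read after 2 h at room temperature.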

[12] = molecular target: Bile acid receptor (Homo sapiens) (UniProt Q96RI1); assay: qHTS assay to identify small molecule antagonists of the farnesoid-X-receptor (FXR) signaling pathway (AID 743217; active = well fitted inhibition curve with a large enough effect in the signal ratio in the repeat runs, not every such curve was filed as active; the % refers to the signal ratio)
Summary of the method: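 FXR-UAS-bla HEK 293T cells pre-incubated 5 h at 37 °C, then exposed to compounds with chenodeoxycholic acid (50 uM final) for 16 h at 37 °C. Beta-lactamase reporter read by LiveBLAzer B/G FRET substrate fluorescence after 2 h at room temperature.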

[13] = qHTS assay to identify small molecule agonists of the farnesoid-X-receptor (FXR) signaling pathway - cell viability counter screen (AID 743218); also: nearly all actives have a fitted effect of over 45% in size
Summary of the method: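 FXR-UAS-bla HEK 293T cells, plated 5 h at 37 C, were exposed to compounds for 16 h at 37 C. CellTiter-Glo was then added to the same wells as the bla readout; luminescence read after 30 min at room temperature.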

[14] = molecular target: Bile acid receptor (Homo sapiens) (UniProt Q96RI1); assay: qHTS assay to identify small molecule agonists of the farnesoid-X-receptor (FXR) signaling pathway (AID 743220; active = well fitted activation curve with a large enough effect in the signal ratio in the repeat runs, not every such curve was filed as active; the % refers to the signal ratio)
Summary of the method: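 Beta-lactamase reporter under UAS control in GeneBLAzer FXR HEK 293T cells (5000/well) measured with LiveBLAzer FRET substrate after 2 h at room temperature. Compound exposure lasted 16 h at 37C.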

[15] = qHTS assay to identify small molecule antagonists of the farnesoid-X-receptor (FXR) signaling pathway - cell viability counter screen (AID 743221; active = well fitted cell-killing curve with a large enough effect in the repeat runs, not every such curve was filed as active; also: nearly all actives have a fitted effect of over 50% in size)
Summary of the method: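 After a 5 h settling period, FXR-bla HEK 293T cells receive compound and chenodeoxycholic acid (50 uM final) and incubate 16 h at 37 C; CellTiter-Glo luminescence, read after 30 min at room temperature, reports cell viability.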

[16] = molecular target: Vitamin D3 receptor (Homo sapiens) (UniProt P11473); assay: qHTS assay to identify small molecule agonists of the vitamin D receptor (VDR) signaling pathway (AID 743222; calls by dose curve)
Summary of the method: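 VDR-bla cells were plated 4 h at 37C/5% CO2, then exposed to compounds in DMSO for 16 h. After LiveBLAzer B/G FRET substrate addition and 2 h at room temperature, beta-lactamase reporter fluorescence was read.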

[17] = molecular target: Vitamin D3 receptor (Homo sapiens) (UniProt P11473); assay: qHTS assay to identify small molecule antagonists of the vitamin D receptor (VDR) signaling pathway (AID 743223; active = well fitted inhibition curve with a large enough effect in the signal ratio in the repeat runs, not every such curve was filed as active; the % refers to the signal ratio)
Summary of the method: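 Reporter line VDR-bla; stimulus 1alpha,25-(OH)2 vitamin D3, 3 nM final; compound co-addition, 16 h 37C/5% CO2; LiveBLAzer B/G substrate 2 h RT; fluorescence intensity.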

[18] = qHTS assay to identify small molecule agonists of the vitamin D receptor (VDR) signaling pathway - cell viability counter screen (AID 743224); also: series mostly up to about 63 µM; nearly all actives have a fitted effect of over 50% in size
Summary of the method: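 VDR-bla cells were preincubated 4 h at 37C/5% CO2, then exposed to compounds for 16 h. After the 2 h room-temperature bla FRET read, CellTiter-Glo was added to the same wells and luminescence read after 30 min.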

[19] = qHTS assay to identify small molecule antagonists of the peroxisome proliferator-activated receptor delta (PPARd) signaling pathway - cell viability counter screen (AID 743213); also: nearly all actives have a fitted effect of over 50% in size
Summary of the method: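 Agonist-stimulated (L165041, 300 nM final) HEK293H PPARd UAS-bla cells are exposed to compounds for 17 h at 37 C, and ATP-based luminescence (CellTiter-Glo) from the same wells reports cytotoxicity.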

[20] = qHTS assay to identify small molecule agonists of the peroxisome proliferator-activated receptor delta (PPARd) signaling pathway - cell viability counter screen (AID 743211); also: nearly all actives have a fitted effect of over 55% in size
Summary of the method: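 qHTS cell viability: PPARd-bla HEK293H; 17 h cpd, 37C; CellTiter-Glo, luminescence at 30 min RT.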

Measured: Potency

Aryl hydrocarbon receptor (Homo sapiens), sequence (P35869 whole entry, looked up): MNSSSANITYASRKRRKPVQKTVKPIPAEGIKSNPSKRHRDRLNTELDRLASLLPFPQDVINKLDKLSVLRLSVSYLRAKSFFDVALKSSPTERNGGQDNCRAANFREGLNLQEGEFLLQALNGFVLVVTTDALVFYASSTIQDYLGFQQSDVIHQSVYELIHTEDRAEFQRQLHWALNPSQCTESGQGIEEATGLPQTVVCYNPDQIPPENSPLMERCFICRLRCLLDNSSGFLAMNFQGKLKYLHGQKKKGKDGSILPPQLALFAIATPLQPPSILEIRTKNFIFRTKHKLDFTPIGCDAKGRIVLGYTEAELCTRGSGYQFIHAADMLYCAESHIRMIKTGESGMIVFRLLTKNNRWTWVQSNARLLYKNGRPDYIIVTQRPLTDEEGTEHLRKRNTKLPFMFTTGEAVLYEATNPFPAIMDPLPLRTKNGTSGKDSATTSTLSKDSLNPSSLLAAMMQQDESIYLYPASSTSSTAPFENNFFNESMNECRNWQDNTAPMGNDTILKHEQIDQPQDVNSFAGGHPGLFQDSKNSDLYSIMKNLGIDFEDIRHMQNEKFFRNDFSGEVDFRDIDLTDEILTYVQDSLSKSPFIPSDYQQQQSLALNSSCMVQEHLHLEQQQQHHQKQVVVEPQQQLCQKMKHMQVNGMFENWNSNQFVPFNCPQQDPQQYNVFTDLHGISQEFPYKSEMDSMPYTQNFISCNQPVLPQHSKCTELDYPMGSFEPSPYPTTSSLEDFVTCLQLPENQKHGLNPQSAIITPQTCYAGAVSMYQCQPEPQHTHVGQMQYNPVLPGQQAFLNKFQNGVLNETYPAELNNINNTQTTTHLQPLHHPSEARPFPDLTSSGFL
Peroxisome proliferator-activated receptor delta (Homo sapiens), sequence (Q03181 whole entry, looked up): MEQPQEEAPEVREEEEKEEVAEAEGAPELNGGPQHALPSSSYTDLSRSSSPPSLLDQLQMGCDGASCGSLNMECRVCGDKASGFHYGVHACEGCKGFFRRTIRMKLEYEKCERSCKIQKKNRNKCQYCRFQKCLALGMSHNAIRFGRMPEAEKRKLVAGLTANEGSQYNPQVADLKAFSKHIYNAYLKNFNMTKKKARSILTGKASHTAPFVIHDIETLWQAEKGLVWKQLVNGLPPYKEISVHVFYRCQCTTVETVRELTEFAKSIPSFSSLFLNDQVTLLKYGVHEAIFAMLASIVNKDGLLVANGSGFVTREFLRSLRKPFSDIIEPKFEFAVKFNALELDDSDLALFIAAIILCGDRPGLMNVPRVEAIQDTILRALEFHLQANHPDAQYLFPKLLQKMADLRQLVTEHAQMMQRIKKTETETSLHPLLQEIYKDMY
Vitamin D3 receptor (Homo sapiens), sequence (P11473 whole entry, looked up): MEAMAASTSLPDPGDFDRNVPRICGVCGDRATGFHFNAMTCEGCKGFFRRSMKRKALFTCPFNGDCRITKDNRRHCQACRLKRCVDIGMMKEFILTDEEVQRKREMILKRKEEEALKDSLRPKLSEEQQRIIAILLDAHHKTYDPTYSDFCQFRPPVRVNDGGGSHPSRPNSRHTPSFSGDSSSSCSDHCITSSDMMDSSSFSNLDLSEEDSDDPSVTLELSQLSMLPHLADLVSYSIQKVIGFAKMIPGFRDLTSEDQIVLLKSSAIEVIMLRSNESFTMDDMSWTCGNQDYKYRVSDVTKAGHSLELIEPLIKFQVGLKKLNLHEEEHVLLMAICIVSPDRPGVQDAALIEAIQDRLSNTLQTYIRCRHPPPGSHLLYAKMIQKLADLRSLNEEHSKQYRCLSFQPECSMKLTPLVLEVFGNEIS
Peroxisome proliferator-activated receptor gamma (Homo sapiens), sequence (P37231 whole entry, looked up): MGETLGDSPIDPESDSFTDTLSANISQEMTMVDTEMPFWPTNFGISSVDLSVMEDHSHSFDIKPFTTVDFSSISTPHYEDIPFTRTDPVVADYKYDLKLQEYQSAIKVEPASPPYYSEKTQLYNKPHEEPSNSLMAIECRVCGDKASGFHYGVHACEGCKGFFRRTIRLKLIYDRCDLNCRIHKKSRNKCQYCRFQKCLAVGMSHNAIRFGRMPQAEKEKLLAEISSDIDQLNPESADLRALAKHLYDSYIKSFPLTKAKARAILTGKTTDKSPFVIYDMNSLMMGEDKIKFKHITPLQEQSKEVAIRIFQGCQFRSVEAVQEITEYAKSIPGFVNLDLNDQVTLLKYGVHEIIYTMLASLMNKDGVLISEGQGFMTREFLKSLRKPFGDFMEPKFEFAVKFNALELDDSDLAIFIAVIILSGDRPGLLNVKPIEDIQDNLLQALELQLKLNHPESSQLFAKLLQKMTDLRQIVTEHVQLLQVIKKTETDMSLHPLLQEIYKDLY
Bile acid receptor (Homo sapiens), sequence (Q96RI1 whole entry, looked up): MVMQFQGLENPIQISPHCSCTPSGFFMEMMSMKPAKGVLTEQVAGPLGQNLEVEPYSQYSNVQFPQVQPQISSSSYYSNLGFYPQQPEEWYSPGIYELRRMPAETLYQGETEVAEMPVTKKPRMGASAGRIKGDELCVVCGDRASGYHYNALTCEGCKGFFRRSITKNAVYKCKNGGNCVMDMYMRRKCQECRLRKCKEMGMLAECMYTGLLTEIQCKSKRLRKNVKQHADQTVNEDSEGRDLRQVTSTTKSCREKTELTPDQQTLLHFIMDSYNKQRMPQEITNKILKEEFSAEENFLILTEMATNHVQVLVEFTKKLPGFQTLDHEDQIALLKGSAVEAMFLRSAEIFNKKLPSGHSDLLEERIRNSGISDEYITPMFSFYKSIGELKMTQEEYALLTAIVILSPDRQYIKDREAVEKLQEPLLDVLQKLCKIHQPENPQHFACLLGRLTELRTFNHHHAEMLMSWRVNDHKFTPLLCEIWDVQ

CCc1ccc(C)cc1
not listed: [19] | [20]
inactive: all other assays above

FC(F)(F)C(F)(F)C(F)(F)C(F)(F)CCI
not listed: [9] | [12] | [14] | [15] | [20]
inactive: all other assays above

C=CCOC(=O)COCCC(C)C
not listed: [12] | [13] | [14] | [16] | [17]
inactive: all other assays above

Cc1ccc(Cl)cc1N
not listed: [14]
inactive: all other assays above

O=C(O)c1cc(Cl)cc(Cl)c1O
not listed: [10] | [12] | [13] | [14] | [15] | [20]
inactive: all other assays above

CCCCCCCCCCCCCCCCCC(=O)OCC(CC)CCCC (stereo unspecified)
not listed: [6] | [12] | [14] | [15]
inactive: all other assays above

CCCCCCCCCCCCCCCC(=O)OCC
not listed: [6] | [16] | [17]
inactive: all other assays above

CC(=O)NCCO
not listed: [6] | [12] | [14]
inactive: all other assays above

OCC(CO)n1cnc(-c2ccc(F)cc2)c1-c1ccnc(Oc2ccccc2)n1
not listed: [6] | [12] | [14] | [15] | [19]
inactive: all other assays above
